Hits are enriched below; roughly 1.4% of the tested compounds scored in any of these assays.
Mac1 fbg inh: inhibitors of human CD11b/CD18 binding to fibrinogen. P05107+P11215. K562 CD11b/CD18 adhesion to fibrinogen, ATPlite luminescence; Mn2+ added to activate the integrin. inhibition, % at 10 µM. hit rate 0.54% among 93,000;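 active = primary inhibition of 50% or more at 10 µM, then 40% or more on retest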
S1P2 antag: blocks the human S1P2 receptor; O95136; cell-based S1P2 antagonist assay, inhibition at 5 uM; inhibition, % at 5 µM; hit rate 0.21% among 97,000; AID 736; in the data active = inhibition above about 45%;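 note: CRE beta-lactamase reporter cells expressing human S1P2 stimulated with S1P; 0% = agonist at EC80 alone and 100% = agonist plus reference antagonist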
Target sequence (O95136 whole entry, looked up): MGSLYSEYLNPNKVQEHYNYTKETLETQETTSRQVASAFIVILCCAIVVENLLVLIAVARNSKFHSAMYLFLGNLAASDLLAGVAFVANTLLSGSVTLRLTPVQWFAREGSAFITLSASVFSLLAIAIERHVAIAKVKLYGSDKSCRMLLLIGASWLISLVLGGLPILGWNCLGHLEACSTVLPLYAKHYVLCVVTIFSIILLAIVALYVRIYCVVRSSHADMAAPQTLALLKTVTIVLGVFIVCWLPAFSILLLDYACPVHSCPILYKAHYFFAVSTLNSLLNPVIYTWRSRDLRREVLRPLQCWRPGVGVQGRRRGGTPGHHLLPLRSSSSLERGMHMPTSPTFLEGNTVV
S1P2 ag: agonists of human S1P2 receptor | O95136 | S1P2-expressing cell line, agonist reporter read-out | activation, % at 4.5 µM | hit rate 0.46% among 97,000 | AID 729; in the data active = activation above about 16%;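 note: 0% = vehicle low control and 100% = maximal reference agonist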
GALR2 ag: activates the human galanin receptor 2; GALR2-expressing cells, agonist activation read-out; hit rate 0.48% among 140,000; AID 803; activation, % (concentration not given with the values); in the data active = activation above about 5%, passing the limit was not always enough;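 note: 0% = vehicle buffer wells and 100% = reference agonist at full effect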
CD11b adhes enh: increases human CD11b/CD18 adhesion to fibrinogen; P05107+P11215; K562 CD11b/CD18 adhesion to fibrinogen, ATPlite luminescence; activation, % at 10 µM; hit rate 0.07% among 93,000; AID 1499;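 active = 10 µM primary screen giving 50% or more activity, confirmed by 40% or more on retest at that dose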
GALR2 blocker: antagonists of human galanin receptor 2 (GALR2); AID 828; GALR2-expressing cells, antagonist mode; inhibition, % at 4 µM; hit rate 0.39% among 140,000; O43603; in the data active = inhibition above about 27%;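 note: cells stimulated with galanin 1-16 at roughly its EC80; 0% = agonist challenge control and 100% = basal control without agonist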
Starred values were filed as active, the others as inactive; . = not tested or not shown.

SMILES | Mac1 fbg inh | S1P2 antag | S1P2 ag | GALR2 ag | CD11b adhes enh | GALR2 blocker
O=C(OC1CCCCC1)c1ccc2c(c1)C1C=CCC1C(C(=O)O)N2 (stereo not drawn) | -59 | . | . | -2 | 150* | 4
Cc1ccc2oc(=O)c3cnn(CC(=O)NC4CCCCC4C)c3c2c1 (stereo not drawn) | 4 | -7 | -6 | -4 | 4 | 9
COc1ccccc1CCn1c(N)c(C#N)c2nc3ccccc3nc21 | 49 | -31 | 16* | 2 | -5 | -20
Cc1ccc(Cl)cc1Nc1nc(-c2sc(NC(=O)c3cccc(Cl)c3)nc2C)cs1 | . | -14 | -9 | -2 | . | 6
COc1ccc(-n2c(-c3ccc(Br)cc3)c[n+]3c2CCc2ccccc2-3)cc1 | . | . | . | -2 | . | 9
CS(=O)c1nc(-c2ccc(Br)cc2)cc(-c2ccccc2)c1C#N (stereo not drawn) | 4 | . | . | 6.2* | -2 | 57*
N=c1c(C(=O)NC2CCCC2)cc2c(=O)n3ccccc3nc2n1C1CCCC1 | . | -11 | 6 | 3 | . | -9
COc1cccc(CNc2nc3nc(C)cc(C)n3n2)c1 | 0 | -3 | -8 | 1 | -4 | 1
Nc1nc(Cl)cc(N2CCC(c3cc(-c4ccc(Cl)cc4)n[nH]3)CC2)n1 | . | 82* | -9 | -1 | . | 6
O=C(CCc1ccccc1)Nc1ncn[nH]1 | . | 3 | -4 | -3 | . | 0
CC1(c2ccccc2)CC(C)(C)N2C(=O)/C(=C3\SC(=S)NC3=O)c3cccc1c32 (stereo not drawn) | 100* | . | . | -2 | -5 | 8
COc1ccc(-c2cn(-c3ccc(C)cc3)c(=O)n2CC(=O)Nc2cccc(F)c2)cc1 | -4 | -19 | -5 | 15* | 5 | -20
CCCn1c(SCC(=O)Nc2nc(C)cs2)nnc1-c1cccnc1 | -17 | -9 | 0 | -2 | -1 | 5
COCCNc1cc(N)c([N+](=O)[O-])cc1[N+](=O)[O-] | . | . | . | 0 | . | 10
Brc1ccc(CSc2nnc(-c3ccccn3)n2Cc2ccco2)cc1 | 18 | -4 | -4 | -1 | -4 | 5
OCCN(CCO)c1ncnc2c1oc1ccc(Br)cc12 | 6 | -52 | 20* | -1 | -2 | -15
COCCn1c(SCCCC(=O)c2ccc(Br)cc2)nnc1-c1ccncc1 | 69* | 14 | -8 | -2 | -5 | 11
O=c1ccn(-c2cccc(C(F)(F)F)c2)nc1-c1ccn(-c2ccccc2F)n1 | . | -29 | 19* | -2 | . | -10
COc1cc2c(cc1OC)-c1cc(NC3CCCC3)nc(=O)n1CC2 | 7 | -35 | 24* | 0 | -1 | -7
Cc1cc(C)n(-c2ccc(C(=O)OCC(=O)Nc3ccc(S(=O)(=O)N4CCCCC4)cc3)cc2)n1 | 11 | -7 | -1 | -1 | 3 | 4
Cn1c(-c2ccc(F)cc2)cnc1NCc1ccc(F)cc1 | -2 | 15 | -7 | -2 | 2 | 21
Cc1cc(C)n(-c2nc3ccccc3nc2Nc2ccc(CC(=O)O)cc2)n1 | -5 | 13 | -3 | -2 | -4 | 12
Cc1ccc(NC(=O)CCc2ccc(S(=O)(=O)NC3CCCCC3)cc2)cc1 | . | -5 | -6 | -2 | . | 14
COc1ccc(OC)c(S(=O)(=O)N2CCN(C)CC2)c1 | -11 | . | . | -1 | -4 | 10
CCOc1ccc(OCC)c(S(=O)(=O)NNC(=O)c2c(C)nc3ccccn23)c1 | . | . | . | 1 | . | 3
SMILES | Mac1 fbg inh | S1P2 antag | S1P2 ag | GALR2 ag | CD11b adhes enh | GALR2 blocker
O=C(NCCCN1CCCC1=O)c1ccc2c(c1)ncn2C1CCCCC1 | . | . | . | -1 | . | 0
COc1cc(OC)cc(C(=O)Nn2c(C)nc3ccccc3c2=O)c1 | -5 | 23 | -8 | -2 | -1 | -4
CCOC(=O)c1[nH]c(C)c(CCC(=O)O)c1C | 16 | -32 | -6 | -1 | -2 | -4
O=C(Nc1c2c(nc3ccccc13)CCCC2)c1ccccc1Cl | 0 | . | . | -2 | -2 | 13
COc1ccc(-c2cc(N)n(S(=O)(=O)c3c(F)c(F)c(F)c(F)c3F)n2)cc1OC | 28 | 15 | 6 | -2 | -3 | 28*
Cc1cc(C2=NNC(=NC3CC3)SC2)c(C)n1-c1ccccc1 | 98* | . | . | 0 | -5 | -12
Cc1c(C(=O)NC2CCCc3ccccc32)oc2ccc(S(=O)(=O)N3CCOCC3)cc12 (stereo not drawn) | 8 | -5 | -6 | -2 | 57* | 7
CCC/C(O)=C1\C(=O)CC(C)(C)CC1=Nc1ccc(OC)cc1OC | -2 | -9 | -1 | -1 | 0 | -8
